# In the supplement of paper PMC10127200:
# Structures can show the parent of a compound that is named as a salt.
# How the values were obtained:
# Experiment in all cases: Euclidean distance of Cell Painting phenotypic profile (signed KS, 77 features) to DMSO centroid (dimensionless distance); 5 or 10 uM (library dependent); higher = stronger phenotypic change vs DMSO (phenoactivity)
# Conditions in all cases: 48 h
# 786-O = tested on: 786-O
# Outline: (§1)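 Phenoactivity is computed as Euclidean distance to the median vehicle profile. The profiles, drawn from 77 Harmony features scored as signed Kolmogorov-Smirnov statistics versus same-plate vehicle wells, were corrected for plate position, correlation-weighted and replicate-averaged at the top dose. Stained cells were imaged confocally at 20X (9 fields/well) after 48 h with library compounds at 10 or 5 uM, 0.1% DMSO final, in five cancer lines and a healthy fibroblast line.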
# A549 = tested on: A549
# Outline: as §1
# DU145 = tested on: DU145
# Outline: as §1
# FB = tested on: FB
# Outline: as §1
# HEPG2 = tested on: HEPG2
# Outline: as §1
# OVCAR4 = tested on: OVCAR4
# Outline: as §1
SMILES,Euclidean distance (786-O),Euclidean distance (A549),Euclidean distance (DU145),Euclidean distance (FB),Euclidean distance (HEPG2),Euclidean distance (OVCAR4)
CN1C(=O)[C@@H](NC(=O)c2n[nH]c(Cc3ccccc3)n2)COc2ccccc21,0.778,1.15,1.8,1.02,0.727,1.12
FCOC(C(F)(F)F)C(F)(F)F [Sevoflurane],1.15,0.865,0.847,0.867,0.827,1.51
CNS(=O)(=O)Cc1ccc2[nH]cc(CCN(C)C)c2c1 [Sumatriptan Succinate],1.54,1.49,0.753,1.35,0.966,1.66
CN1CCN2c3ncccc3Cc3ccccc3C2C1 (stereo not drawn) [Mirtazapine],0.981,0.95,0.897,0.869,0.332,1.12
CCOc1cc2ncc(C#N)c(Nc3ccc(F)c(Cl)c3)c2cc1NC(=O)/C=C/CN(C)C [Pelitinib (EKB-569)],2.29,3.19,4.45,4.45,2.63,2.82
Cn1cnc2c(F)c(Nc3ccc(Br)cc3Cl)c(C(=O)NOCCO)cc21 [Selumetinib (AZD6244)],2.23,2.67,2.91,2.95,1.72,2.19
CC(=O)NC[C@H]1CN(c2ccc(N3CCOCC3)c(F)c2)C(=O)O1 [Linezolid],1.83,1.27,1.73,0.611,0.92,1.35
C[C@@H](c1nc(-c2ccc(C#N)cc2)cs1)[C@](O)(Cn1cncn1)c1cc(F)ccc1F [Isavuconazole],1,1.45,1.02,0.654,1.55,1.43
c1cc(CN2CCCNCCNCCCNCC2)ccc1CN1CCCNCCNCCCNCC1 [Plerixafor (AMD3100)],0.664,1.12,0.673,0.848,0.976,1.03
CC(C)n1nc(-c2cc3cc(O)ccc3[nH]2)c2c(N)ncnc21,4.59,3.23,2.64,4.3,3.12,4.61
O=C(Nc1cccnc1)N1CCC(Cc2cccc(Oc3ccc(C(F)(F)F)cn3)c2)CC1,0.844,1.34,0.774,0.825,1.94,0.736
CN1CCC(=C2c3ccccc3C=Cc3ccccc32)CC1 [Cyproheptadine HCl],1.25,0.786,1.84,2.04,2.64,1.39
COc1ccc(-c2coc3cc(O)cc(O)c3c2=O)cc1 [Biochanin A],0.496,0.937,0.839,0.805,1.1,0.958
C[C@H]1NCc2cc(-c3ccc4c(=O)c(C(=O)O)cn(C5CC5)c4c3OC(F)F)ccc21 [Garenoxacin],0.629,0.876,0.678,1.54,0.463,1.08
N#Cc1ccc([C@H]2CCc3cncn32)c(F)c1 [Osilodrostat (LCI699)],1.39,1.28,1.56,1.68,0.588,1.57
CSc1ccc(C(=O)/C=C/c2cc(C)c(OC(C)(C)C(=O)O)c(C)c2)cc1 [Elafibranor],1.24,1.28,0.801,1.43,0.747,0.978
O=C1NS(=O)(=O)c2ccccc21 [Saccharin],1.09,0.449,0.729,0.738,0.461,0.73
N=C1CCCN1Cc1[nH]c(=O)[nH]c(=O)c1Cl [Tipiracil hydrochloride],1.02,0.947,0.925,1.05,0.343,0.676
C[C@H]1O[C@@H](O[C@H]2CC[C@@]3(C)[C@@H](CC[C@]4(C)[C@@H]3C=C[C@]35OC[C@@]6(CCC(C)(C)C[C@H]63)[C@H](O)C[C@]54C)[C@]2(C)CO)[C@H](O)[C@@H](O[C@@H]2O[C@H](CO)[C@@H](O)[C@H](O)[C@H]2O)[C@H]1O [Saikosaponin D],2.45,2.4,5.79,1.95,4.11,2.92
CCS(=O)(=O)CCn1c([N+](=O)[O-])cnc1C [Tinidazole],0.626,0.68,0.693,0.579,0.533,1.48
Cc1cc(NS(=O)(=O)c2ccc(N)cc2)nc(C)n1 [sulfaisodimidine],0.897,0.563,0.503,0.948,0.529,0.686
CCN[C@H]1CN(CCCOC)S(=O)(=O)c2sc(S(N)(=O)=O)cc21 [Brinzolamide],1.5,1.1,1.06,1.48,0.663,2.07
O=C(Nc1cccc2cccnc12)c1ccc(N2C(=O)[C@@H]3[C@H](C2=O)[C@@H]2C=C[C@H]3C2)cc1 [IWR-1-endo],1,1.06,1.39,1.64,1.53,1.54
COC1CCN(C(=O)c2cc(Cc3n[nH]c(=O)c4ccccc34)ccc2F)CC1,1.09,1.25,1.32,1.5,1.36,1.3
CN1CC2c3ccccc3Oc3ccc(Cl)cc3C2C1 (stereo not drawn) [Asenapine maleate],1.69,0.991,2.6,1.59,1.28,1.51
O=C(O)P(=O)(O)O [Foscarnet Sodium],1.83,0.762,1.18,0.986,0.776,1.11
CO[C@H]1/C=C\C=C(/C)C(=O)NC2=CC(=O)C(NCCN(C)C)=C(C[C@@H](C)C[C@H](OC)[C@H](O)[C@@H](C)/C=C(\C)[C@@H]1OC(N)=O)C2=O,2.76,2.89,4.03,3.32,3.56,2.71
CCC(=O)O[C@@H](O[P@](=O)(CCCCc1ccccc1)CC(=O)N1C[C@H](C2CCCCC2)C[C@H]1C(=O)O)C(C)C [Fosinopril Sodium],1.19,0.719,1.62,0.746,0.444,1.23
